From PubChem BioAssay (NCI)
Compounds without any hit were thinned out: in the full panel of roughly 83,000, 20% have a hit.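 Plates (96-well) were seeded with cells, treated with compound at one concentration, and incubated for 48 hours before percent growth was determined.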 Active and inactive are the calls of the source. The calls were made as follows: active = growth percent below 10; inactive = the rest.

Key:
Assay in all cases: NCI-60 one-dose screen, 48 h (100 = growth as untreated, 0 = no growth, -100 = all killed)
Conditions in all cases: 10 µM unless noted
SR leukemia = tested on: SR leukemia
RPMI-8226 leukemia = tested on: RPMI-8226 leukemia
OVCAR-8 ovarian = tested on: OVCAR-8 ovarian
OVCAR-5 ovarian = tested on: OVCAR-5 ovarian
OVCAR-4 ovarian = tested on: OVCAR-4 ovarian
IGROV1 ovarian = tested on: IGROV1 ovarian
OVCAR-3 ovarian = tested on: OVCAR-3 ovarian
HS 578T breast = tested on: HS 578T breast
NCI/ADR-RES ovarian = tested on: NCI/ADR-RES ovarian
T-47D breast = tested on: T-47D breast
BT-549 breast = tested on: BT-549 breast
MDA-MB-435 melanoma = tested on: MDA-MB-435 melanoma
SW-620 colon = tested on: SW-620 colon
MCF7 breast = tested on: MCF7 breast
HCT-116 colon = tested on: HCT-116 colon
HCC-2998 colon = tested on: HCC-2998 colon
KM12 colon = tested on: KM12 colon
SK-OV-3 ovarian = tested on: SK-OV-3 ovarian

Measured: growth

Cn1ccnc1C(=O)/C=C/c1ccc(C(=O)Nc2ccc(F)cc2)cc1
inactive: OVCAR-8 ovarian 18.3% | OVCAR-5 ovarian 21.4% | OVCAR-4 ovarian 28.5% | OVCAR-3 ovarian 10.8% | HS 578T breast 40.9% | NCI/ADR-RES ovarian 11.2% | T-47D breast 23.4% | MDA-MB-435 melanoma 18.3% | MCF7 breast 19%
active: SR leukemia 2.09% | RPMI-8226 leukemia -17.1% | IGROV1 ovarian 7.02% | BT-549 breast -14.9% | SW-620 colon 4.13% | HCT-116 colon -81.5% | HCC-2998 colon -0.654% | KM12 colon 3.4%

CCN1C(=O)N(CC)C2C1NN=C1SCC(=O)N12 (configuration not stated)
active: HCT-116 colon 9.44%
inactive: SR leukemia 95.7% | RPMI-8226 leukemia 80.6% | OVCAR-8 ovarian 66.3% | OVCAR-5 ovarian 95.8% | OVCAR-4 ovarian 32.6% | IGROV1 ovarian 27.2% | OVCAR-3 ovarian 24.5% | HS 578T breast 98.4% | NCI/ADR-RES ovarian 84.6% | T-47D breast 31.9% | BT-549 breast 102% | MDA-MB-435 melanoma 99.1% | SW-620 colon 73.7% | HCC-2998 colon 105% | KM12 colon 105%

Cc1ccccc1OCC(O)COc1ccccc1C
inactive: SR leukemia 114% | RPMI-8226 leukemia 107% | OVCAR-8 ovarian 91.1% | OVCAR-5 ovarian 103% | OVCAR-4 ovarian 104% | IGROV1 ovarian 85.1% | OVCAR-3 ovarian 114% | HS 578T breast 117% | NCI/ADR-RES ovarian 111% | T-47D breast 88.7% | BT-549 breast 79.4% | MDA-MB-435 melanoma 94.6% | SW-620 colon 103% | MCF7 breast 90.7% | HCT-116 colon 103% | HCC-2998 colon 573% | KM12 colon 103%

Cc1ncc(C(=O)Nc2ccc(CN3CCN(C)CC3)c(C(F)(F)F)c2)cc1C#Cc1cnc(N)c2cnccc12
active: SR leukemia -17.8% | SK-OV-3 ovarian -30.9% | HS 578T breast -16.6% | T-47D breast 8.63% | MDA-MB-435 melanoma 6.4% | MCF7 breast -73.7% | HCT-116 colon -86.1% | HCC-2998 colon -1.5% | KM12 colon 9.54%
inactive: RPMI-8226 leukemia 39.2% | OVCAR-8 ovarian 15.4% | OVCAR-5 ovarian 12.5% | OVCAR-4 ovarian 40.7% | OVCAR-3 ovarian 31.2% | NCI/ADR-RES ovarian 55.3% | BT-549 breast 14.6%

CCCCCCCC/C=C\CCCCCCCCOc1ccccc1CC(=O)NCC[N+]1(C)CCCCC1
active: SR leukemia -5.14%
inactive: RPMI-8226 leukemia 19.7% | OVCAR-8 ovarian 60.5% | OVCAR-5 ovarian 66.2% | OVCAR-4 ovarian 34.1% | IGROV1 ovarian 16.5% | OVCAR-3 ovarian 41.3% | HS 578T breast 77.2% | NCI/ADR-RES ovarian 99.3% | T-47D breast 59.9% | BT-549 breast 47.9% | MDA-MB-435 melanoma 41.5% | SW-620 colon 61.1% | MCF7 breast 80% | HCT-116 colon 48.2% | HCC-2998 colon 57.5% | KM12 colon 22.5%

Cc1ccc(/C=C(\C#N)C(=O)Nc2ncc(Cc3cc(Cl)ccc3Cl)s2)o1
inactive: SR leukemia 90.1% | RPMI-8226 leukemia 49.3% | OVCAR-8 ovarian 49.8% | OVCAR-5 ovarian 69.6% | IGROV1 ovarian 71.7% | OVCAR-3 ovarian 75.4% | HS 578T breast 13% | NCI/ADR-RES ovarian 52.5% | T-47D breast 51.1% | BT-549 breast 65.4% | MDA-MB-435 melanoma 30.4% | SW-620 colon 53.4% | MCF7 breast 49.6% | HCT-116 colon 54.4% | HCC-2998 colon 29.7% | KM12 colon 27%
active: OVCAR-4 ovarian 1.2%

COP(=O)(OC)c1nnn(-c2cccc([N+](=O)[O-])c2)c1C
inactive: SR leukemia 104% | RPMI-8226 leukemia 103% | OVCAR-8 ovarian 101% | OVCAR-5 ovarian 104% | OVCAR-4 ovarian 103% | SK-OV-3 ovarian 123% | OVCAR-3 ovarian 111% | HS 578T breast 102% | NCI/ADR-RES ovarian 103% | T-47D breast 99.4% | BT-549 breast 105% | MDA-MB-435 melanoma 108% | HCT-116 colon 105% | HCC-2998 colon 110% | KM12 colon 105%

C=CC(C)(O)CC/C=C(\CO)C(=O)OC1C(C)OC(O[C@](C)(C=C)CC/C=C(\CO)C(=O)O[C@H]2C[C@@]3(C(=O)OC4OC(CO)C(O)C(O)C4OC4OC(C)C(OC5OC(CO)C(O)C5O)C(OC5OC(CO)C(O)C(O)C5O)C4O)C(CC2(C)C)C2=CCC4[C@@]5(C)CC[C@H](OC6OC(COC7OC(C)C(O)C(O)C7OC7OCC(O)C(O)C7O)C(O)C(O)C6NC(C)=O)C(C)(C)C5CC[C@@]4(C)[C@]2(C)C[C@H]3O)C(O)C1O (some centres not stated)
inactive: RPMI-8226 leukemia 41.4% | OVCAR-5 ovarian 11.8% | NCI/ADR-RES ovarian 17.5% | BT-549 breast 104%
active: SR leukemia -26.7% | OVCAR-4 ovarian -29.2% | SK-OV-3 ovarian -79.8% | IGROV1 ovarian -49.2% | OVCAR-3 ovarian -94% | HS 578T breast -31.4% | T-47D breast -54% | MDA-MB-435 melanoma -80.5% | SW-620 colon -43.2% | MCF7 breast -50% | HCT-116 colon 6.13% | HCC-2998 colon -90.5% | KM12 colon -86.7%

O=C1/C(=C/c2ccc(C(F)(F)F)cc2)COc2ccc(O)c(O)c21
inactive: OVCAR-4 ovarian 24.8% | SK-OV-3 ovarian 81.6% | HS 578T breast 10.4% | BT-549 breast 10.9%
active: SR leukemia 3.77% | RPMI-8226 leukemia -13.8% | OVCAR-5 ovarian -34.1% | IGROV1 ovarian -49.6% | OVCAR-3 ovarian -84.6% | NCI/ADR-RES ovarian -11.6% | T-47D breast -36.8% | MDA-MB-435 melanoma -5.38% | SW-620 colon -46% | MCF7 breast 4.91% | HCT-116 colon -35.5% | HCC-2998 colon -39.2%

CCOC(=O)C1=C(C)N=C2SC=C(c3ccccc3)N2[C@H]1c1cn[nH]c1-c1ccc(Cl)cc1
inactive: OVCAR-5 ovarian 108% | OVCAR-4 ovarian 55.6% | SK-OV-3 ovarian 62.5% | OVCAR-3 ovarian 22.5% | HS 578T breast 45.6% | NCI/ADR-RES ovarian 69.4% | T-47D breast 38.8% | BT-549 breast 34.1% | MDA-MB-435 melanoma 49.4% | SW-620 colon 37.7% | MCF7 breast 21.7% | HCT-116 colon 18.5% | HCC-2998 colon 109% | KM12 colon 59.4%
active: SR leukemia -31.2% | RPMI-8226 leukemia -8.38% | IGROV1 ovarian -24.4%

CCC(C)Nc1ccc(NC(C)CC)cc1 (configuration not stated)
inactive: SR leukemia 76.1% | RPMI-8226 leukemia 65.8% | OVCAR-5 ovarian 103% | OVCAR-4 ovarian 84.1% | SK-OV-3 ovarian 98.4% | IGROV1 ovarian 65.4% | OVCAR-3 ovarian 28.6% | HS 578T breast 110% | NCI/ADR-RES ovarian 94.5% | T-47D breast 79.7% | BT-549 breast 85.4% | MDA-MB-435 melanoma 95.3% | SW-620 colon 106% | MCF7 breast 47.2% | HCT-116 colon 28.2% | HCC-2998 colon 80.2% | KM12 colon 112%

C=C1C(=O)O[C@H]2[C@H]1CC/C(Cn1cc(-c3cc(C(F)(F)F)cc(C(F)(F)F)c3)nn1)=C\CC[C@@]1(C)O[C@@H]21
active: SR leukemia -48.5% | RPMI-8226 leukemia -31.4% | OVCAR-5 ovarian -69.4% | OVCAR-4 ovarian -95.1% | SK-OV-3 ovarian -89.5% | IGROV1 ovarian -78.6% | OVCAR-3 ovarian -92.7% | HS 578T breast -30.5% | NCI/ADR-RES ovarian -35.7% | T-47D breast -60.6% | BT-549 breast -78% | MDA-MB-435 melanoma -81.7% | SW-620 colon -35.8% | HCT-116 colon -87.2% | HCC-2998 colon -87.4% | KM12 colon -77.1%

C/C(C=O)=C\c1ccc2c(c1)OCO2
inactive: SR leukemia 109% | RPMI-8226 leukemia 96.7% | OVCAR-5 ovarian 110% | OVCAR-4 ovarian 109% | SK-OV-3 ovarian 105% | IGROV1 ovarian 116% | OVCAR-3 ovarian 132% | HS 578T breast 115% | NCI/ADR-RES ovarian 107% | T-47D breast 117% | BT-549 breast 114% | MDA-MB-435 melanoma 107% | SW-620 colon 118% | MCF7 breast 102% | HCT-116 colon 108% | HCC-2998 colon 108% | KM12 colon 110%

O=C1c2cccnc2C(=O)c2c1c(C(=O)OCCCN1CCCCC1)c1ccccn21
inactive: T-47D breast 24%
active: SR leukemia -15.8% | RPMI-8226 leukemia -28.3% | OVCAR-8 ovarian -32% | OVCAR-5 ovarian -19.2% | OVCAR-4 ovarian -61.8% | OVCAR-3 ovarian 0.168% | HS 578T breast -16% | NCI/ADR-RES ovarian -13.3% | BT-549 breast -24.1% | MDA-MB-435 melanoma -41.5% | SW-620 colon -60.1% | MCF7 breast -42% | HCT-116 colon -20.3% | HCC-2998 colon -35.7% | KM12 colon -33.2%

Cn1c(=O)c2c(c3ccccc31)OC(N)=C(C#N)C21C(=O)c2ccccc2C1=O
inactive: SR leukemia 105% | RPMI-8226 leukemia 94.8% | OVCAR-5 ovarian 98% | OVCAR-4 ovarian 92.4% | SK-OV-3 ovarian 90.8% | IGROV1 ovarian 92.4% | OVCAR-3 ovarian 98.7% | HS 578T breast 81.5% | NCI/ADR-RES ovarian 103% | T-47D breast 96.3% | BT-549 breast 87.2% | MDA-MB-435 melanoma 98.4% | SW-620 colon 82.3% | MCF7 breast 90% | HCT-116 colon 92.2% | HCC-2998 colon 101% | KM12 colon 95.2%

Cc1cc(N2CCN(C)CC2)nc(NCc2cc(Nc3ccnc4cc(Cl)ccc34)ccc2F)n1
inactive: OVCAR-4 ovarian 14.9% | SK-OV-3 ovarian 23% | IGROV1 ovarian 10.4% | HS 578T breast 11% | NCI/ADR-RES ovarian 18.7% | BT-549 breast 30.4% | KM12 colon 12.7%
active: SR leukemia -32% | RPMI-8226 leukemia -29.6% | OVCAR-5 ovarian -3.76% | OVCAR-3 ovarian -46.8% | T-47D breast -56.1% | MDA-MB-435 melanoma -43.6% | SW-620 colon -18.6% | MCF7 breast -9.33% | HCT-116 colon -45.3% | HCC-2998 colon -12.7%

CC(C)CCSc1nc(Nc2ccccc2)c(C#N)c(-c2ccccc2)n1
active: OVCAR-4 ovarian -7.19%
inactive: SR leukemia 27.2% | RPMI-8226 leukemia 73.9% | OVCAR-5 ovarian 64.9% | SK-OV-3 ovarian 69.1% | IGROV1 ovarian 17.3% | OVCAR-3 ovarian 57.6% | HS 578T breast 14.3% | NCI/ADR-RES ovarian 52.4% | T-47D breast 58.3% | BT-549 breast 62.1% | MDA-MB-435 melanoma 94% | SW-620 colon 56.9% | MCF7 breast 45.6% | HCT-116 colon 27.5% | HCC-2998 colon 46.3% | KM12 colon 89.9%
